Among the data in PubChem BioAssay are composite z-score and z-score values, retold here.

Activity calls are given as the source filed them.

Assay [1] can be described thus: small molecules captured by biotinylated probe aFSTL3 – biochemical, small-molecule microarray, fluorescence 635/667, stem cell growth factor project, primary screen (AID 1064).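 Note: measures binding of the biotinylated anti-FSTL3 antibody to printed compounds.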 Particulars: higher = more signal.
Assay [2] is described as follows: binders from COS7 lysate, DM2A8 probe, primary screen, torsin A project, cell lysate, small-molecule microarray, fluorescence 635/667 (AID 1065). Particulars: higher = more signal, COS7 lysate expressing mutant human TOR1A.
Assay [3] in a line: small molecules captured by biotinylated probe aFGF2 – biochemical, small-molecule microarray, fluorescence 635/667, stem cell growth factor project, primary screen (AID 1067).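 Note: measures binding of biotinylated aFGF2 protein to printed compounds on slides; z-score merges feature fluorescence and signal-to-noise across triplicate slides.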 Particulars: higher = more signal.
Assay [4] in a line: small molecules captured by biotinylated probe aFGF10 – biochemical, small-molecule microarray, fluorescence 635/667, stem cell growth factor project, primary screen (AID 1071).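 Note: score merges 667 nm spot intensity and signal to noise from triplicate slides.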 Particulars: higher = more signal.
Assay [5] addresses Neurogenic locus notch homolog protein 2 (Homo sapiens) (UniProt Q04721). The assay is described as follows: small molecules binding Notch2 protein – biochemical, small-molecule microarray, 635 nm fluorescence, stem cell growth factors, primary screen (AID 1073). The settings on record: higher = more signal.
Assay [6] has as its target Pro-neuregulin-1, membrane-bound isoform (Homo sapiens) (UniProt Q02297). The assay is described as follows: small molecules binding neuregulin-1 protein – biochemical, small-molecule microarray, fluorescence 635/667, psychiatric disease protein project, primary screen (AID 1075).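 Note: score combines 667 nm spot fluorescence with signal to noise.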 The settings on record: NRG1 binding, 635 nm fluorescence, higher = more signal.
The test system of assay [7] is Neuregulin-1 EGF-like domain. Kind of assay: small molecules binding NRG1 EGF domain – biochemical, small-molecule microarray, 635 nm fluorescence, primary screen (AID 1081).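 Note: binding of the protein to compounds printed on small-molecule microarray slides.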 The settings on record: higher = more signal.
Assay [8] is described as follows: FRG1 expression reporter modulators in myotubes – cell-based, C2C12 myotubes, firefly/Renilla luciferase, luminescence, FRG1 inhibition for FSHD, primary screen (AID 1084). Particulars: FRG1 promoter luciferase, higher = more signal, called active from +8 up or from −8 down.
A short description of assay [9]: small molecules captured by biotinylated probe aFST – biochemical, small-molecule microarray, fluorescence 635/667, stem cell growth factor project, primary screen (AID 1086).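 Note: score merges 667 nm fluorescence with signal-to-noise of each printed compound spot.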 Particulars: higher = more signal.
Assay [10] can be described thus: binders of probe aHhip on microarray, primary screen, stem cell growth factor project, biochemical, small-molecule microarray, fluorescence 635/667 (AID 1087).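 Note: score merges spot fluorescence at 667nm with spot signal to noise ratio.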 The settings on record: higher = more signal.
Assay [11] relates to PRMT1 (protein arginine N-methyltransferase 1). The assay is described as follows: small molecules binding arginine methyltransferase PRMT1 – biochemical, small-molecule microarray, 635 nm fluorescence, primary screen (AID 1088).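 Note: binding of Prmt1 protein to compounds spotted on small-molecule microarray slides.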 Particulars: higher = more signal.
Assay [12] is described as follows: growth effects on S. cerevisiae YJM789 – YJM789 clinical isolate, OD600, 24 h, basal, primary screen (AID 1089).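 Note: growth of clinical yeast isolate S. cerevisiae YJM 789 seeded 1000 cells per well; test concentration not given here.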 The settings on record: higher = more signal, called active from +8 up or from −8 down.
Assay [13] in a line: S. pombe growth modifiers, basal conditions – strain 972, OD600, 24 h, no modulator, primary screen (AID 1090).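 Note: basal condition with compound alone and no growth modifier present; test concentration not given here.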 Particulars: S. pombe 972 growth, higher = more signal, called active from +8 up or from −8 down.
Assay [14] is described as follows: budding yeast growth modifiers under rapamycin – strain BY4716, OD600, 96 h, primary screen (AID 1091). Note: test concentration not given here. The settings on record: S. cerevisiae BY4716 + rapamycin, higher = more signal, called active from +8 up or from −8 down.
The target in assay [15] is Torsin-1A-interacting protein 2 (Homo sapiens) (UniProt Q8NFQ8). The assay is described as follows: small molecules binding lysate-expressed LULL1 – cell lysate, human LULL1 lysate, 635/667 nm fluorescence, primary screen (AID 1092).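 Note: score merges per-feature 667 nm fluorescence with signal-to-noise.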 The settings on record: small-molecule microarray, hLULL1 lysate binding, 635 nm fluorescence; higher = more signal.
The nature of assay [16]: optical density change of DRC41 E. coli – strain DRC41, OD650, 24 h, E. coli filamentation project, primary screen (AID 1093).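 Note: MC1000 strain lacking acrAB efflux and sulA so SOS filamentation is blocked; test concentration not given here.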 Particulars: E. coli DRC41 growth, higher = more signal, called active from +8 up or from −8 down.
Assay [17] can be described thus: probe aLefty2 binding to arrayed compounds – biochemical, biotinylated probe, 635/667 nm fluorescence, primary screen (AID 1094).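 Note: score merges spot fluorescence near 667 nm with spot signal-to-noise ratio.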 Particulars: small-molecule microarray, higher = more signal.
The subject of assay [18] is Noggin (protein binding on small-molecule microarray). The assay is described as follows: small molecules binding Noggin protein – biochemical, 635/667 nm fluorescence, primary screen (AID 1095).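 Note: score merges 667 nm feature fluorescence with signal to noise over triplicate slides.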 Particulars: 635 nm fluorescence, higher = more signal.
The target in assay [19] is Neurogenic locus notch homolog protein 3 (Homo sapiens) (UniProt Q9UM47). The assay is described as follows: small molecules binding NOTCH3 protein – biochemical, 635/667 nm fluorescence, primary screen (AID 1096). Particulars: small-molecule microarray, 635 nm fluorescence, higher = more signal.
Assay [20] is described as follows: probe aEGFR binding to arrayed compounds – biochemical, biotinylated probe, 635/667 nm fluorescence, primary screen (AID 1097).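 Note: probe is a biotinylated anti-EGFR antibody binding compounds printed on slides; score combines fluorescence near 667 nm and signal to noise of each spot.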 The settings on record: small-molecule microarray, higher = more signal.

Sequence of Pro-neuregulin-1, membrane-bound isoform (Homo sapiens) (Q02297 whole entry, looked up, the tested form may be a part, canonical isoform): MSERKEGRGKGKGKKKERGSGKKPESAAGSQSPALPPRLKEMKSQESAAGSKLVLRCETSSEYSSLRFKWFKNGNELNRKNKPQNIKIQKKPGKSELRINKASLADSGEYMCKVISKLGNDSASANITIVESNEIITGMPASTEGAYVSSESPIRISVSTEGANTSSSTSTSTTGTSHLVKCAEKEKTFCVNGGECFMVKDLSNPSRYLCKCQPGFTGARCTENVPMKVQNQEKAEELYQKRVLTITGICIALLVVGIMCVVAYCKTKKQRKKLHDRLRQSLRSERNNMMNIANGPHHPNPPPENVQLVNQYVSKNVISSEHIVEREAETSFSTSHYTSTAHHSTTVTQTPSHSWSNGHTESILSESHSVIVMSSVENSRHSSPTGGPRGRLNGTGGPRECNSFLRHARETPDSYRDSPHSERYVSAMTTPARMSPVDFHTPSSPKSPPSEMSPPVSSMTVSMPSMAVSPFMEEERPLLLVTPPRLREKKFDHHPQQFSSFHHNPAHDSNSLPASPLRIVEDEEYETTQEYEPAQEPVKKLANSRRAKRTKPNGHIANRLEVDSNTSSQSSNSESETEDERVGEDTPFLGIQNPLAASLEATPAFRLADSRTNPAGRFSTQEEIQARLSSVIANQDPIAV
Sequence of Neurogenic locus notch homolog protein 2 (Homo sapiens) (Q04721 whole entry, looked up, canonical isoform): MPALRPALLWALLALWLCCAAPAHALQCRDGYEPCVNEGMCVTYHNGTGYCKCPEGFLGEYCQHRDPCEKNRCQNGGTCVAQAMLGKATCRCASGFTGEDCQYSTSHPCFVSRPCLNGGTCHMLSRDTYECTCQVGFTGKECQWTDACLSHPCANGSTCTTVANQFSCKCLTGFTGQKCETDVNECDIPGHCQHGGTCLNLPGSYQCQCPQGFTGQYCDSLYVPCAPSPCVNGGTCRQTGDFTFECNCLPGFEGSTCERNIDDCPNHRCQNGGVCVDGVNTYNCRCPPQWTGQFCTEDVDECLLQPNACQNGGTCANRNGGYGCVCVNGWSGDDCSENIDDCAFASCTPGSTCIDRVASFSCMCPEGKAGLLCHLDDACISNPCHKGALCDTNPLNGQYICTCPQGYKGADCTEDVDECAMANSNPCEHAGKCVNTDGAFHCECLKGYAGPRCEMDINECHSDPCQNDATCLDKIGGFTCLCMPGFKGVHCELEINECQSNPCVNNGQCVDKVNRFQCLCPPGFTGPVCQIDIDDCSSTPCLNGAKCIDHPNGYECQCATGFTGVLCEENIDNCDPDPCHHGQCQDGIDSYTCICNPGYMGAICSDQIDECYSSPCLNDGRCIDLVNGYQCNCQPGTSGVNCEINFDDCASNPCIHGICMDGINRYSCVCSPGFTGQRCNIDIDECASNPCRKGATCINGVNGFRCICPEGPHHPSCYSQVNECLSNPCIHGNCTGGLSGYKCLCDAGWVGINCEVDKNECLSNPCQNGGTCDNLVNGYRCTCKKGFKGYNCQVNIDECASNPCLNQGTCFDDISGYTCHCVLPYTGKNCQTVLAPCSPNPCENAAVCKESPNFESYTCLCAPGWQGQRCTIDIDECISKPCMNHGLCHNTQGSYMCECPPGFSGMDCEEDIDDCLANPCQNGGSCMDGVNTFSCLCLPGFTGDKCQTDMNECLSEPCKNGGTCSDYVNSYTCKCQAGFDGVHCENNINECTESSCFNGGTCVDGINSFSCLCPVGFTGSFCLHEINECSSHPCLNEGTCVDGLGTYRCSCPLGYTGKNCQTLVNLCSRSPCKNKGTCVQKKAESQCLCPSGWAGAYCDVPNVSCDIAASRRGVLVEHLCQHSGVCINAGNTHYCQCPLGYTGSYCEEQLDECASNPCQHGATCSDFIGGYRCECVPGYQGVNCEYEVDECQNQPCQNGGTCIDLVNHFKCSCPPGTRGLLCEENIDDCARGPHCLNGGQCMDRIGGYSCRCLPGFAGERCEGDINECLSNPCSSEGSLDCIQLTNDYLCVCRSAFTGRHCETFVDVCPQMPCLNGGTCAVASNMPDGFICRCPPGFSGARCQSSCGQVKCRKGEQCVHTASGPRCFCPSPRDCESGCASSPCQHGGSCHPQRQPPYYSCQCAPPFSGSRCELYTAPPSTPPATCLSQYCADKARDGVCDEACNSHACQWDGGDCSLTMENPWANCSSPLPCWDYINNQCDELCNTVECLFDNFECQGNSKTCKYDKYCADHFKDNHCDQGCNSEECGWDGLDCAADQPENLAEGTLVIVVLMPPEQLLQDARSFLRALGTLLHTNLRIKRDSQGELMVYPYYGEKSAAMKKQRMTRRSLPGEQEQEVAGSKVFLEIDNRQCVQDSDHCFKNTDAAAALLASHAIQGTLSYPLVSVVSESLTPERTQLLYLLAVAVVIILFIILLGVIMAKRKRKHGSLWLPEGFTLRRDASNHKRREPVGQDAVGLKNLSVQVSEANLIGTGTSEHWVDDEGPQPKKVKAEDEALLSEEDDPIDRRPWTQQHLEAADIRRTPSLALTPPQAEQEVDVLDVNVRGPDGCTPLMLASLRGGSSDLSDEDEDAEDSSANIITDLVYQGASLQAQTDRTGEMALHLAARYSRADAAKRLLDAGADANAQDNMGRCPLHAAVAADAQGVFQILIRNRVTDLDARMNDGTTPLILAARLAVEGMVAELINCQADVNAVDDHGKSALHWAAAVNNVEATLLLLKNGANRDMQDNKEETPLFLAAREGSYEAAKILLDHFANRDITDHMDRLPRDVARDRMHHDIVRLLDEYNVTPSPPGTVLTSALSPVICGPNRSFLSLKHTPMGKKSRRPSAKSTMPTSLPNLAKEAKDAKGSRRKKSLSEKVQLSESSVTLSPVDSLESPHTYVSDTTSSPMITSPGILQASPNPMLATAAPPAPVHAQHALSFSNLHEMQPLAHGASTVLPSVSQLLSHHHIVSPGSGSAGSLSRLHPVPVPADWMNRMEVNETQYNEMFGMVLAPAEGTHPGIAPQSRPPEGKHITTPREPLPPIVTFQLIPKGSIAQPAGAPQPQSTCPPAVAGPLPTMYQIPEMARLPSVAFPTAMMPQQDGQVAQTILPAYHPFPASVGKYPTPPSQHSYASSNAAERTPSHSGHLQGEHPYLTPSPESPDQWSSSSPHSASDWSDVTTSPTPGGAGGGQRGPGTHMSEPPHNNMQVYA
Sequence of Torsin-1A-interacting protein 2 (Homo sapiens) (Q8NFQ8 whole entry, looked up): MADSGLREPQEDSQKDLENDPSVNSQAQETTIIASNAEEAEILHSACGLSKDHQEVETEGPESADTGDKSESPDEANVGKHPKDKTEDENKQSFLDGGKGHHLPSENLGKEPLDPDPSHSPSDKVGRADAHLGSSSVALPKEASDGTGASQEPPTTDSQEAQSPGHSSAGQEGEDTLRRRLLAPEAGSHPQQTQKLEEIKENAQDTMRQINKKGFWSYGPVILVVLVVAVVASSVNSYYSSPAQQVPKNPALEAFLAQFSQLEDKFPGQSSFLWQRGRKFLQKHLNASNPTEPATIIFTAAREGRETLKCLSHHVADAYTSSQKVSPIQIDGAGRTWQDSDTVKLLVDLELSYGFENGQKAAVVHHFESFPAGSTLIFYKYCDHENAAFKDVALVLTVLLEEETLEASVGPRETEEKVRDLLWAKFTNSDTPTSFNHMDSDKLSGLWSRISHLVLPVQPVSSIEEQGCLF

For `COc1ccc([Si](C)(C)[C@H]2[C@H](CC(=O)N(CCO)Cc3ccccc3)O[C@@]3(C(=O)N(Cc4cccc(N5C(=O)c6cccc7cccc5c67)c4)c4ccccc43)[C@@H]2C)cc1`, the composite z-score in assay [1] was -0.184; in [2] it was 0.199; in assay [3], -0.0664; in assay [4], 0.202; in assay [5] it was -0.588; in assay [6] it was 0.824. The composite z-score is 1.2 in assay [7]; -0.246 in assay [9]; -0.236 in [10]; 1.19 in [11]; 1.72 in [15]; -0.0158 in assay [17]. For the same compound, the results for the composite z-score in assay [18], in assay [19] and in [20] were 0.315, 0.228 and -0.378, respectively. The z-score was -3.13 (inactive) in [8]; -1.64 (inactive) in [12]; -0.897 (inactive) in assay [13]; 2.79 (inactive) in assay [14]; 1.02 (inactive) in assay [16].
For the compound `COC(=O)[C@@]1(Cc2ccc(F)cc2)[C@H]2c3cc(C(=O)N4CCCC4)n(CCc4ccc(OC)c(Br)c4)c3C[C@H]2CN1C(=O)c1ccccc1`, the composite z-score in assay [1] is 0.502; in [2], 1.27; in assay [3], 0.266; in assay [4], 0.832; in [5], 1.83; in [6], 1.55. Besides, the composite z-score amounted to 1.29 in assay [7]; 1.94 in [9]; 1.68 in assay [10]; 1.4 in assay [11]; 3.52 in assay [15]; 0.436 in assay [17]. The composite z-score in assay [18] is -0.0473; in assay [19], 1.03; in [20], 0.324. The z-score in [8] was -0.784 (inactive); in assay [12] it was 0.0318 (inactive); in assay [13] it was 1.53 (inactive); in [14], 2.31 (inactive); in assay [16], -0.224 (inactive).
Regarding `C=CCN1Cc2ccccc2C[C@]2(N=C(c3ccc(OCCCO)cc3)O[C@@H]2c2ccccc2)C1=O`, the composite z-score in assay [1] is 0.211; in assay [2], 0.363; in assay [3], -0.0883; in assay [4], -0.147; in assay [5] it was 0.977; in assay [6] it was 0.414. Besides, the composite z-score in [7] was 1.35; in assay [9], 0.607; in [10] it was 0.0722; in assay [11], 1.56; in assay [15] it was 3.27; in [17], 0.129. Also, the composite z-score in assay [18] is 0.824; in assay [19] it was 1.07; in assay [20], -0.0455. Besides, the z-score is -3.57 (inactive) in [8]; -6.17 (inactive) in assay [12]; -9.52 (active) in [13]; 0.272 (inactive) in assay [14]; 1.49 (inactive) in assay [16].
With `CC(C)C[C@@H]1NC(=O)[C@@H]2C[C@H](C(=O)NCCCCN(C)C)[C@H](c3ccc(O)cc3)N2C1=O`, the composite z-score in assay [1] was 0.493; in [2], -0.202; in assay [3], -0.167; in assay [4] it was -1.02; in assay [5], -1.32; in assay [6], -0.343. The composite z-score was 0.443 in [7]; -0.819 in assay [9]; -0.0296 in assay [10]; 0.577 in assay [11]; 0.218 in assay [15]; 0.0566 in assay [17]. Also, the composite z-score in assay [18] is 0.118; in assay [19], -0.531; in [20], -0.218. Also, the z-score in [8] was 1.92 (inactive); in assay [12], -0.145 (inactive); in [13], 1.36 (inactive); in assay [14] it was -0.367 (inactive); in [16], -0.0929 (inactive).
On to `C=CCN1C(=O)[C@]2(COC(c3ccc(OCCCO)cc3)=N2)Cc2ccccc21`, for which the composite z-score in assay [1] came out at 0.842; in assay [2], 0.33; in [3] it was 0.136; in assay [4], 0.115; in [5], 0.595; in assay [6], 0.977. In addition, the composite z-score is 1.08 in assay [7]; 0.258 in [9]; -0.3 in assay [10]; 1.36 in assay [11]; 3.21 in assay [15]; 0.0914 in assay [17]. Further, the composite z-score in [18] was 0.044; in [19] it was 0.801; in assay [20], -0.163. Also, the z-score in assay [8] was -0.664 (inactive); in assay [12], -2.32 (inactive); in assay [13], -5.3 (inactive); in assay [14], -1.78 (inactive); in [16] it was 1.09 (inactive).
